KKLEB cytotox: reduces viability of KKLEB cystic fibrosis airway cells | activity change (cytotoxicity), % at 5 µM | KKLEB CF airway cells viability, ATPlite luminescence, overnight; stronger effect = lower value; cells stimulated with P. aeruginosa culture filtrate | hit rate 0.36% among 360,000;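 active means corrected activity change at or below -50% at 5 µM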
CF NFkB block: inhibitors of cystic fibrosis induced NF-kB; KKLEB NF-kB-GFP reporter, PAF-induced, GFP fluorescence overnight; inhibition, % at 5 µM; hit rate 0.86% among 360,000;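 active means at least 50% inhibition at 5 µM, scaled per plate between neutral and stimulator controls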;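 further: PAF is a Pseudomonas aeruginosa culture filtrate used as stimulus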
HIF-2a block: HIF-2a inhibition. 786-0 RCC cells HIF-2a reporter, luciferase luminescence, overnight. inhibition, % at 18.8 µM. hit rate 0.72% among 360,000;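 active means inhibition of the luminescence signal of 40% or more relative to plate controls, in a single-dose primary screen at 18.75 µM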
TWEAK-Fn14 inh: inhibitors of TWEAK-Fn14 interaction signaling; inhibition, % at 10 µM; TWEAK-stimulated Fn14 reporter cells, luciferase luminescence, 8 h; hit rate 2% among 360,000; in the data active means inhibition above about 50%
Peg3 promoter: inhibitors of Peg3 promoter; HeLa PEG-Prom luciferase reporter, luminescence, overnight; inhibition, % at 20 µM; hit rate 1.7% among 360,000; AID 588405;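 active means inhibition of at least 50% at 20 µM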
TROY NFkB inh: inhibitors of TROY-dependent NF-kB signaling; inhibition, % at 10 µM; hit rate 0.98% among 360,000; Q293 LMP1-TROYcd NF-kB luciferase reporter, 4 h;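 active means compounds whose plate-normalised and pattern-corrected inhibition of the luciferase reporter signal at the single screening dose is 50% or more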
Hits are given with their value; . = inactive; / = not tested or not shown. Shown are actives, neighbours in structure and some others; about 4% of the full set was active somewhere.

SMILES	KKLEB cytotox	CF NFkB block	HIF-2a block	TWEAK-Fn14 inh	Peg3 promoter	TROY NFkB inh
CC1(C(=O)NCc2ccccc2)CN(S(C)(=O)=O)CC(=O)N1Cc1cccs1 (stereo not given)	/	/	.	/	/	/
CCOc1ccc(S(=O)(=O)NCCCn2ccnc2)cc1	.	.	.	.	.	.
O=C1NCN(c2ccccc2)C12CCN(CCCC(c1ccc(F)cc1)c1ccc(F)cc1)CC2	.	.	.	.	82	.
O=C1[C@H](Cc2ccccc2)NCCCC[C@@H](c2ccco2)N1Cc1ccccc1	.	.	.	.	.	.
COc1cc(CNC(C)C23CC4CC(CC(C4)C2)C3)ccc1OCC(=O)NC(C)(C)C (stereo not given)	.	.	.	.	72	.
O=C(Nc1nc2c(F)cc(F)cc2s1)c1ccccn1	.	.	.	.	75	.
CCCCc1ccc(NC(=O)CSc2nc(=O)n(CCN(CC)CC)c3c2CCCC3)cc1	.	.	.	.	.	54.2
COc1ccc(-n2c(N)c(C(=O)NCc3ccco3)c3nc4ccccc4nc32)cc1	.	.	.	66	.	.
Cn1ncc2c(N3CCN(c4ccc(Cl)c(Cl)c4)CC3)ncnc21	.	.	.	85.2	99.5	.
O=c1c2ccccc2cnn1-c1ccc2ccccc2c1	.	.	.	55.0	.	.
O=C1CCCC2=C1C1(CCCC1)N=C(Nc1nc3ccccc3o1)N2	.	.	.	.	.	.
Cn1cc(Cc2ccc(C(=O)NCc3ccccc3)cn2)c2ccccc21	.	.	.	.	.	.
Cc1ccc(C(C)C)c(OCc2ccc(C(=O)N/N=C/c3cccc(O)c3O)cc2)c1	.	.	71	.	.	.
CCOC(=O)C1CC(CN2C(=O)c3ccccc3C2=O)OC1=O (stereo not given)	.	.	.	.	.	.
O=C(Nc1ccccn1)c1ccc(Cl)c(S(=O)(=O)N2CCc3ccccc32)c1	.	.	.	56	.	.
COc1ccc(CCN2C(=O)CSC2=Nc2ccc(C(C)C)cc2)cc1OC	.	.	.	58	.	.
O=C(O)CSc1nnc(NC(=O)CN2CCOCC2)s1	.	.	.	.	.	.
COc1ccc(S(=O)(=O)N2CCCCC2)cc1C(=O)N1CCCCCC1	.	.	.	.	.	.
CCC(=O)c1ccc(N2CCN(C(=O)c3ccc(F)cc3)CC2)c(F)c1	.	.	.	.	.	.
COc1ccccc1-c1nnc2sc(-c3ccc(N(C)C)cc3)nn12	.	52.6	.	.	.	.
O=C(CNC(=O)N1CC(=O)Nc2ccccc21)NCCc1ccc(Cl)cc1	.	.	.	.	.	.
O=C(CNS(=O)(=O)Cc1ccccc1)NCc1ccccc1	.	.	.	.	.	.
Cc1ccc(Cl)cc1NC(=O)COC(=O)CSc1ccccc1	.	.	.	.	.	.
COc1ccc(N2C(=S)N(C(=O)c3ccccc3)C(=Nc3ccccc3)C2=Nc2ccccc2)cc1	.	.	.	75	.	.
COc1cccc(-c2nc(NC3CCCC3)c3ccccc3n2)c1O	.	.	.	.	.	71
SMILES	KKLEB cytotox	CF NFkB block	HIF-2a block	TWEAK-Fn14 inh	Peg3 promoter	TROY NFkB inh
COc1ccc(Nc2nc(N3CCCC3)c3ccccc3n2)cc1	.	.	.	.	60	.
CC(C)(C)S(=O)N1Cc2cc(C(=O)NCC(F)(F)F)nc(-c3cccc(-c4cccc(F)c4)c3)c2[C@H]1CCO (stereo not given in full)	.	.	.	.	.	.
CCC1CCCCN1S(=O)(=O)c1ccc2c(c1)CCN2C(=O)C1CCC1 (stereo not given)	.	.	.	.	.	.
O=C(NCc1ccc(F)cc1)c1c2c(nc3ccccc13)CCN(Cc1ccccc1)C2	.	.	.	.	.	.
O=C1S/C(=C\c2ccc(O)c([N+](=O)[O-])c2)C(=O)N1c1ccccc1Cl	.	.	.	.	.	53.5
COc1ccc(OC)c(CN2C(=O)c3ccccc3C2c2nnnn2C(C)C)c1 (stereo not given)	/	/	.	.	/	.
Fc1cccc(NC(=S)NCc2ccc(Cl)cc2)c1	.	.	.	.	.	.
CC(C)C1C(=O)N(Cc2cn(CCC3OCCO3)nn2)CCS(=O)(=O)N1Cc1ccc(-c2ccc(F)cc2Cl)cc1 (stereo not given)	.	.	.	.	.	.
O=C(COC(=O)CCC(=O)c1cccs1)Nc1cccc(F)c1	.	.	.	.	.	.
O=C1C2C3C=CC(C4CC34)C2C(=O)N1/N=C/c1ccc([N+](=O)[O-])o1 (stereo not given)	.	.	.	90	.	.
CCOC(=O)N1CCN(CCC(=O)Nc2cccc(C)c2)CC1	.	.	.	.	.	.
CCN(CC)c1ccc2nc3ccccc3[n+](CC)c2c1	.	.	.	64	57	.
Cc1cnc(NC(=O)c2nn(C)cc2[N+](=O)[O-])s1	.	.	.	.	93.5	.
NS(=O)(=O)c1cccc(NC(=O)CSc2nn(-c3ccccc3)c(=S)s2)c1	.	.	.	.	.	.
O=C(NCc1ccccc1F)C1CCCN1S(=O)(=O)c1ccc(F)cc1 (stereo not given)	.	.	.	.	.	.
O=C1S/C(=C\c2ccc(O)c([N+](=O)[O-])c2)C(=O)N1Cc1cccc([N+](=O)[O-])c1	.	.	.	53.0	.	59.1
Cn1c(-c2ccccc2)c(C(=O)CCl)c2ccccc21	-86	98	.	.	55	.
CN(C)CCNc1ncnc2ccccc12	.	.	.	.	.	.
CCCNC(=O)Cc1c(C)n(C(=O)c2ccc(Cl)cc2)c2ccc(OC)cc12	.	.	.	.	.	.
CCn1c(-c2ccccc2)c(C(=O)CCl)c2ccccc21	-102	106	.	.	.	.
Cc1nc(N)c(C#N)c(-c2ccccc2)c1C	.	.	.	.	.	.
COc1cc(CN2CCc3ccccc3C2)ccc1O	.	.	.	91	.	.
COc1ccc(CCNC(=O)C2CCN(S(=O)(=O)c3ccc(F)cc3)CC2)cc1	.	.	.	.	.	.
COc1ccc(CNC(=O)[C@@H](NC(=O)C2CCN(C(=O)[C@@H](N)CCSC)CC2)C(C)C)cc1	.	.	.	.	.	.
O=C(CCCN1C(=O)/C(=C/c2cccs2)SC1=S)Nc1cccc(C(=O)O)c1	.	.	.	.	.	.
O=C1c2cccc3c([N+](=O)[O-])ccc(c23)C(=O)N1CCc1ccccn1	.	.	.	.	92	.
CCOc1cc(/C=N/NC(=O)COc2ccc(Cl)cc2)ccc1OS(=O)(=O)c1ccccc1	.	.	.	53.7	.	.
